The values that follow come from the supplement of paper PMC8540655.

Unmarked numbers belong to inactive results.

The subject of one assay is Aedes aegypti larvae. The experiment in a line: larval motility relative to same well at 0 h (fraction); higher = more motile (less active compound), active = 0.4 or less. Particulars: 10 µM; 2 h. On the procedure: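 MMV Pandemic Response Box compounds were tested at 10 µM (1% v/v DMSO) on Aedes aegypti larvae (18-24 h after hatching, about 10 per well, 96-well plates). Motility was quantified with INVAPP (200-frame movies) at 0, 2 and 24 h. Each well's motility was divided by its own 0 h score, and the median of 3 independent screens is reported.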
On to `O=[N+]([O-])c1cn(Cc2nc(O)nc(O)c2Br)cn1`, for which the larval motility is 0.834.
As for `CC(=O)O[C@H]1C[C@@]2(C)[C@@H](C[C@@H](O)[C@H]3[C@@]4(C)CC[C@@H](O)[C@@H](C)[C@@H]4CC[C@@]32C)/C1=C(\CCC=C(C)C)C(=O)O`, the larval motility is 0.95.
Still for that read-out and setting: next, `N=C(N)NCCCCC(=O)Nc1cc(C(F)(F)F)cc(NC(=O)c2cc(C(=O)Nc3cc(C(F)(F)F)cc(NC(=O)CCCCNC(=N)N)c3O[C@@H]3CCNC3)ncn2)c1O[C@@H]1CCNC1`: 0.425; `[N-]=[N+]=N[C@H]1C[C@H](n2ccc(=O)[nH]c2=O)O[C@@H]1CO`: 1.11; `O=[N+]([O-])c1ccc2c(CCc3c[nH]c4ccccc34)c[nH]c2c1`: 1.12.
On to `C[C@H]1CC[C@@]2(O)C(C)(C)[C@@H]3CC[C@@]2(C)[C@H]1C3`, for which the larval motility is 0.756.
Still for that read-out and setting: next, `COc1cc(C)c2c(Oc3cccc(C(F)(F)F)c3)c(OC)cc(NC(C)CCCN)c2n1` (stereo not given): 0.654; `CC(Cc1ccccc1)C(=O)Nc1ccc(Cl)cc1C(=O)O` (stereo not given): 1.32; `Oc1cc(-c2cccc3ccccc23)[nH]n1`: 0.626.
The same measure, in the same setting: next, `Fc1ccc2c(/C=C/c3nnn[nH]3)c[nH]c2c1`: 1.85; `O=C(NN1C(=O)[C@@H]2C3C=CC([C@H]4C[C@@H]34)[C@@H]2C1=O)c1ccc(C(F)(F)F)cc1`: 0.844.
As to `Nc1nc(C(F)(F)F)cc2c1[nH]c(=O)n2Cc1ccccc1`, the larval motility was 0.857.
For the compound `Nc1nc(N)c2c(Sc3ccccc3)cccc2n1`, the larval motility is 1.24.
Still for that read-out and setting: the value for `CC(C)(C)c1ccc(Oc2ccc(N)cc2)cc1` was 0.91; that for `Cc1cccc(CC(=O)N[C@H]2CCOC2=O)c1` was 1.05; that for `O=C(Cn1cnc2ccccc2c1=O)Nc1ccccc1` was 0.554.
The same measure, in the same setting: next, `CC(C)Nc1ncnc2c1cnn2-c1ccc(Cl)cc1`: 0.689; `O=C(c1nc2c(C(F)(F)F)cc(C3CC3)cn2c1Cl)N1CCN([C@H]2CC[C@H](O)CC2)C(=O)C1`: 0.697; `NC(=O)c1nccn([C@@H]2O[C@H](CO)[C@@H](O)[C@H]2O)c1=O`: 0.824.
As to `CC(C)N(c1cc(-c2ccccc2)sc1C(=O)O)C(=O)[C@H]1CC[C@H](C)CC1`, the larval motility is 0.697.

The assay is the same for the next values; noted with them: 10 µM; 24 h.
In the case of `O=[N+]([O-])c1cn(Cc2nc(O)nc(O)c2Br)cn1`, the larval motility was 0.417.
Turning to `CC(=O)O[C@H]1C[C@@]2(C)[C@@H](C[C@@H](O)[C@H]3[C@@]4(C)CC[C@@H](O)[C@@H](C)[C@@H]4CC[C@@]32C)/C1=C(\CCC=C(C)C)C(=O)O`, the larval motility was 0.825.
Turning to `N=C(N)NCCCCC(=O)Nc1cc(C(F)(F)F)cc(NC(=O)c2cc(C(=O)Nc3cc(C(F)(F)F)cc(NC(=O)CCCCNC(=N)N)c3O[C@@H]3CCNC3)ncn2)c1O[C@@H]1CCNC1`, the larval motility is 0.764.
Regarding `[N-]=[N+]=N[C@H]1C[C@H](n2ccc(=O)[nH]c2=O)O[C@@H]1CO`, the larval motility is 0.881.
As to `O=[N+]([O-])c1ccc2c(CCc3c[nH]c4ccccc34)c[nH]c2c1`, the larval motility is 0.813.
`C[C@H]1CC[C@@]2(O)C(C)(C)[C@@H]3CC[C@@]2(C)[C@H]1C3`: the larval motility is 0.757.
On the same count and under the same terms, the value for `COc1cc(C)c2c(Oc3cccc(C(F)(F)F)c3)c(OC)cc(NC(C)CCCN)c2n1` (stereo not given) was 0.385 (active).
On the same count and under the same terms, next, `CC(Cc1ccccc1)C(=O)Nc1ccc(Cl)cc1C(=O)O` (stereo not given): 1.05.
Consider `Oc1cc(-c2cccc3ccccc23)[nH]n1`, for which the larval motility is 0.554.
On to `Fc1ccc2c(/C=C/c3nnn[nH]3)c[nH]c2c1`, for which the larval motility is 1.39.
Turning to `O=C(NN1C(=O)[C@@H]2C3C=CC([C@H]4C[C@@H]34)[C@@H]2C1=O)c1ccc(C(F)(F)F)cc1`, the larval motility is 0.599.
As for `Nc1nc(C(F)(F)F)cc2c1[nH]c(=O)n2Cc1ccccc1`, the larval motility was 0.614.
For the compound `Nc1nc(N)c2c(Sc3ccccc3)cccc2n1`, the larval motility is 0.982.
As to `CC(C)(C)c1ccc(Oc2ccc(N)cc2)cc1`, the larval motility was 1.33.
Consider `Cc1cccc(CC(=O)N[C@H]2CCOC2=O)c1`, for which the larval motility was 1.31.
In the case of `O=C(Cn1cnc2ccccc2c1=O)Nc1ccccc1`, the larval motility is 0.782.
On to `CC(C)Nc1ncnc2c1cnn2-c1ccc(Cl)cc1`, for which the larval motility is 0.773.
Take `O=C(c1nc2c(C(F)(F)F)cc(C3CC3)cn2c1Cl)N1CCN([C@H]2CC[C@H](O)CC2)C(=O)C1`: the larval motility was 0.894.
Same read-out and setting: next, `NC(=O)c1nccn([C@@H]2O[C@H](CO)[C@@H](O)[C@H]2O)c1=O`: 1.16; `CC(C)N(c1cc(-c2ccccc2)sc1C(=O)O)C(=O)[C@H]1CC[C@H](C)CC1`: 0.742.
